Screen size: about 360,000 compounds; about 17,000 (4.7%) were called active. About 5% were inconclusive and are not listed. Only a selection was taken, and actives are over-represented in it overall. Unmarked numbers belong to inactive results. Cut-off read from the data, not from the text of the source: active = activity change below about -50%; inconclusive = mostly about -30% to -49%; inactive = weaker than that.
% is set by controls: 0 for no effect and ±100 for the full control effect.

The experiment is described as follows: qHTS for Inhibitors of Inflammasome Signaling: IL-1-beta AlphaLISA Primary Screen. Particulars: THP-1 LPS/ATP IL-1B secretion, 16 h; at 57.5 µM, hits give low values. Summed up:
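THP-1 cells pretreated 1 hr with compounds (up to 57.5 uM final), then stimulated with LPS (250 ng/mL final) plus ATP (1.25 mM final); secreted IL-1B measured by AlphaLISA after 16 hr, decreased signal indicating inhibition.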
On the technique in general: Quantitative high-throughput screening tests each substance at several concentrations.
Consider `CC(=O)CC[C@@H](C)O[C@@H]1OC(C)[C@H](O)CC1O` (stereo partly drawn), for which the activity change was 29.3%.

As for `CCCc1ccc(S(=O)(=O)N2CCN(C(=O)c3cc(C)on3)CC2)cc1`, the activity change was 21.7%.

Consider `O=[N+]([O-])c1cccc(S(=O)(=O)NCc2ccccn2)c1`, for which the activity change is 11.4%.

In the case of `CS(=O)(=O)c1cccc(-c2ccc3nncn3c2)c1`, the activity change was 11.3%.

With `Cc1cnc(NC(=O)C2CCCC2)s1`, the activity change is -15.9%.

Take `Cc1cc2oc(=O)cc(CN(C)Cc3ccccc3)c2cc1Cl`: the activity change is -8.49%.

Regarding `COc1ccc(-c2nnc(SC(=O)N3c4ccccc4Sc4ccccc43)o2)cc1`, the activity change was -101% (active).

As for `COc1ccc(CCNC(=S)N2CCN(S(=O)(=O)c3ccc(Cl)cc3)CC2)cc1`, the activity change was 0%.

With `CN(CCO)C(=O)c1nc[nH]c1C(=O)N(C)Cc1ccccc1`, the activity change was 26.2%.

For the molecule `CCN(C(=O)CSc1nnc2ccccn12)C1CCS(=O)(=O)C1` (stereo not drawn), the activity change was -2.9%.

Turning to `C=CCC1(CC=C)CCCN1C(=O)c1cc(COc2ccc(-n3cncn3)cc2)on1`, the activity change is -59.7% (active).

In the case of `Cc1cc(C)c(S(=O)(=O)NCC(c2ccc3c(c2)OCO3)N2CCOCC2)c(C)c1` (stereo not drawn), the activity change is 0%.

`CC(C)C(NC(=O)c1c(F)cccc1F)C(=O)NCc1ccncc1` (stereo not drawn): the activity change is 4.1%.

As for `O=C(O)CSc1nccc2ccccc12`, the activity change is -61.2% (active).

Regarding `O=C(COC(=O)Cc1ccc(Cl)cc1Cl)NCc1ccco1`, the activity change was 0.688%.

In the case of `COc1ccc(S(=O)(=O)N(C)C[C@@H]2Oc3ccc(NS(=O)(=O)c4cn(C)cn4)cc3C(=O)N([C@@H](C)CO)C[C@@H]2C)cc1`, the activity change is -3.54%.

Consider `Cc1ccc(NC(=O)COC(=O)CN2CCSC2=O)cc1F`, for which the activity change was 4.94%.

For `O=C(O)c1ccc2c(c1)C(=O)N(c1ccc(/C=C/C(=O)c3ccccc3)cc1)C2=O`, the activity change was -154% (active).

As for `O=C(Nc1ccc(C2CC2(Cl)Cl)cc1)c1cccc([N+](=O)[O-])c1` (stereo not drawn), the activity change is -90.4% (active).

As for `Cc1nc(N)sc1-c1ccccc1`, the activity change is -26.3%.

Take `C[C@H](NC(=O)[C@@H]1CCCN1C(=O)[C@@H]1CCCN1C(=O)c1ccccc1)c1ccccc1`: the activity change is 9.38%.

Turning to `CC(=O)NC(Cc1c[nH]c2ccccc12)C(=O)NCCc1ccccc1` (stereo not drawn), the activity change was -9.89%.

With `CNC(=O)c1csc(-c2ccccc2)n1`, the activity change is -4.77%.

With `COc1ccc(NC(=O)CSc2nc(C)cs2)cc1`, the activity change is 15.6%.

`COc1ccc(C2(C)NC(=O)N(CC(=O)c3ccc4c(c3)OCO4)C2=O)cc1` (stereo not drawn): the activity change was 6.28%.

`COC(=O)[C@]12CCCCC=C1N(Cc1cccc3ccccc13)C(=O)[C@H](CC(=O)N1CCOCC1)C2`: the activity change is -7.21%.

As to `COc1ccc(C2OC(CCc3ccccc3)Cc3[nH]c(=S)[nH]c(=O)c32)cc1` (stereo not drawn), the activity change was -10.2%.

Take `O=C(/C=C/c1ccc([N+](=O)[O-])o1)NNC(=O)c1ccc(F)cc1`: the activity change is -102% (active).

As to `O=C(Nc1ccc(F)cc1)C(CCc1ccccc1)N1CCN(CC(=O)N2CCCC2)CC1` (stereo not drawn), the activity change was -1.84%.

As for `O=[N+]([O-])c1ncc(Br)cc1Nc1ccccc1`, the activity change was -71.2% (active).

Regarding `CCN(CC)S(=O)(=O)c1ccc(N2CCOCC2)c(NC(=O)C(C)Oc2ccc(F)cc2)c1` (stereo not drawn), the activity change is -2.11%.

As to `COc1cccc(CNC(=O)CN2C(=O)NC(Cc3ccccc3)(c3ccccc3)C2=O)c1` (stereo not drawn), the activity change is -58.8% (active).

Turning to `CC(C)CCNC(=O)c1cccnc1Sc1ccccc1`, the activity change is -7.52%.

Take `N#CCCC(C#N)(c1cccnc1)N1CCOCC1` (stereo not drawn): the activity change is 2.31%.

`CN(C)c1ccc(CNC(=O)CN2C(=O)COc3ccc(S(=O)(=O)N4CCCC4)cc32)cc1`: the activity change is 12.9%.

Take `O=C(OCc1cn([C@@H]2C[C@H](c3ccc(Cl)cc3)N(Cc3cccs3)C[C@H]2O)nn1)c1ccccc1`: the activity change was 10.7%.

Turning to `Cc1ccc(S(=O)(=O)C2C(=O)NC3(C)CC2c2ccccc2O3)cc1` (stereo not drawn), the activity change is 12.4%.

In the case of `Cn1c(Nc2ccc(F)cc2)nc2cc(-c3ccsc3)sc2c1=O`, the activity change was 19.8%.

As for `COc1ccc(C(=O)N2CCCCC2c2cc(C(=O)Nc3ccccc3)no2)cc1` (stereo not drawn), the activity change is -3.11%.

Regarding `CCOC(=O)CC(=O)CSc1nc(-c2ccccc2)cc(-c2ccc(Cl)cc2)c1C#N`, the activity change was 6.24%.

As to `CCCCNC(=O)OC1CC2CC1[C@H]1CCCCN1C2=O` (stereo partly drawn), the activity change was 12.3%.

`CCOC(=O)c1cccc(NC(=O)CCn2nnc3ccccc32)c1`: the activity change was -9.21%.

Consider `COc1ccccc1C(=O)N(C1=NC(C)CS1)c1ccc(Cl)cc1` (stereo not drawn), for which the activity change is -80.7% (active).

Regarding `C=CCn1nc(C(=O)OCC)cc1-c1sc(NC(=O)c2ccccc2)nc1C`, the activity change is -29.6%.

`COc1cccc(OC)c1C(=O)N1CCN(Cc2ccccc2F)CC1`: the activity change was -14.9%.

Consider `Cc1nc(N=C(N)N)nc2c(C)cccc12`, for which the activity change is -96% (active).

For the molecule `CCOC(=O)[C@]12CCCC=C1N(CCC1=CCCCC1)C(=O)[C@H](CC(=O)N1CCCCC1)C2`, the activity change was 19.5%.

With `Cc1ccc(C(=O)N2CCCC(c3ccccc3)=N2)cc1`, the activity change was -5.32%.

Take `C[C@H]1CN([C@@H](C)CO)C(=O)CCCn2cc(nn2)CO[C@@H]1CN(C)S(=O)(=O)c1ccc(-n2cccn2)cc1`: the activity change is -21.5%.

Regarding `O=[N+]([O-])c1ccc(N2CCOCC2)cc1`, the activity change was -12%.

In the case of `CCOC(=O)c1ccc2[nH]c(C)c(CN3CCN(C)CC3)c(=O)c2c1`, the activity change was 13.2%.

For `CCCCN(C)CCNC(=O)CSCc1ccc(C)cc1`, the activity change is 16.4%.

`O=C(Nc1cccc(F)c1)NC1CCCc2ccccc21` (stereo not drawn): the activity change is -9.52%.

`COc1ccc(C2CC(c3cccs3)=NN2C(=O)CSc2nnc(N)s2)cc1OC` (stereo not drawn): the activity change was -61.5% (active).

On to `N#Cc1c(N)nc2c(c1N)CC(C(F)(F)F)O2` (stereo not drawn), for which the activity change is 16.5%.

In the case of `CCn1nc(C)c(CN2CCN(Cc3ccc(OC)c(C)c3C)C(CCO)C2)c1C` (stereo not drawn), the activity change was 9.61%.

Consider `C(=N/Nc1cc(N2CCOCC2)nc(N2CCOCC2)n1)/c1ccccc1`, for which the activity change was -78.9% (active).

Take `CN1OC[C@@H]2CN(S(=O)(=O)c3cccc(C(F)(F)F)c3)[C@H](c3ccc(-c4cc5ccccc5o4)cc3)C[C@@H]21`: the activity change is -0.573%.

As for `Cc1sc2ncnc(N3CCC(C(=O)Nc4ccc(F)cc4Cl)CC3)c2c1C`, the activity change was -10.9%.

Regarding `Cc1c(NC(=O)COC(=O)/C=C/c2cccc(F)c2)c(=O)n(-c2ccccc2)n1C`, the activity change was -1.18%.

Turning to `CO/N=C/c1ccc(N2CCN(C(=O)c3cccc(Cl)c3)CC2)c([N+](=O)[O-])c1`, the activity change was -16.9%.

Turning to `COc1ccc(CNC(=O)C2CCN(C(=O)c3ccccc3)CC2)cc1`, the activity change is 0%.

`Cc1ccsc1CNn1cnnc1SCc1ccccc1F`: the activity change is -6.1%.

For `CCCNC(=O)c1cc(C2CCCCN2S(=O)(=O)c2cn(C)cn2)on1` (stereo not drawn), the activity change was 1.68%.

Turning to `CNC(=O)c1cccc2nc3ccccc3nc12`, the activity change was -78.6% (active).

As to `N=C1C(c2nc3ccccc3[nH]2)=C(O)CN1NC(=O)c1c[nH]c2ccccc12`, the activity change is 27.9%.

On to `CC1=C(C(=O)N(C(C)C)C(C)C)CC(CC(=O)NCC2CCCCC2)C(=O)N1Cc1ccccc1` (stereo not drawn), for which the activity change was -28.7%.

Turning to `CC(=O)Nc1ccc(SCC(=O)NC(=O)c2ccc(Cl)cc2)cc1`, the activity change was -2.04%.

As to `COCCN1CCN(C(=O)c2cc(COc3ccc(F)cc3Cl)on2)CC1`, the activity change was 22.2%.

`CCCCCCCCNS(=O)(=O)CCNC1CCCCC1`: the activity change was -65.1% (active).

With `C=CCn1c2ccccc2c2nnc(SCc3[nH]c(=O)[nH]c3C(=O)CCCCC(=O)OCC)nc21`, the activity change was -80.5% (active).

`COc1cccc(NC(=O)C2(C)CCN2C(=O)CCC2CCCC2)c1` (stereo not drawn): the activity change was 12.2%.

As for `CCN1CCCC1CNC(=O)c1cc2cc(OC)c(OC)cc2[nH]1` (stereo not drawn), the activity change is -7.87%.

On to `S=c1[nH]nc(-c2cccs2)n1/N=C/c1cccs1`, for which the activity change was 2.13%.

For `COc1cc(/C=N/O)cc(Br)c1OS(=O)(=O)c1ccc(C)cc1`, the activity change was -4.12%.

In the case of `CN1CCN(c2ccc([N+](=O)[O-])c(Sc3nc4ccccc4[nH]3)c2)CC1`, the activity change is -26.9%.

On to `COc1ccc(C(=O)Nc2ccc3nc(N4CCCCC4)cc(C)c3c2)cc1OC`, for which the activity change was 30.7%.

With `O=C(N/N=C/c1cccc(Br)c1)c1ccc(N2CCCC2=O)cc1`, the activity change was -55.3% (active).

Turning to `O=C(c1ccc(Cl)cc1)c1ccc(OCC(O)CN2CCCCC2)cc1` (stereo not drawn), the activity change was -52.5% (active).

`CCCCCCCCOC1OC(CO)C(O)C(O)C1NC(C)=O` (stereo not drawn): the activity change was 48.8%.

As to `O=C(c1ccc2nc(N3CCOCC3)sc2c1)N1CCN(c2ccc(Cl)cc2)CC1`, the activity change is 1.67%.

Turning to `CCOc1ccc(S(=O)(=O)NCC2CCCO2)cc1` (stereo not drawn), the activity change is 6.01%.

Turning to `CCOc1ccc(C(C)=O)cc1COC(=O)CNC(=O)c1cccs1`, the activity change was -9.33%.

On to `CCCNC(=O)C1(C)CCCN(Cc2cccc(C(F)(F)F)c2)C1` (stereo not drawn), for which the activity change is -10.2%.

Consider `O=NN(CCCl)C(=O)NCCc1cccc[n+]1[O-]`, for which the activity change is 15%.

In the case of `COc1cccc(/C(C)=N/Nc2ncc(Cl)cc2Cl)c1`, the activity change is -80.6% (active).

As for `CCc1noc(C)c1C(=O)OCC(=O)c1ccc(NC(=O)CC(C)C)cc1`, the activity change is 1.82%.

For the molecule `CCC(C)c1ccccc1N1CC(C(=O)N2CCN(S(=O)(=O)c3ccc(F)cc3)CC2)CC1=O` (stereo not drawn), the activity change was -6.2%.

Values taken from PubChem BioAssay AID743279 (National Center for Advancing Translational Sciences (NCATS), 2014).
